A number with no mark means an inactive call. For part of these data: Measured potencies and affinities stand elsewhere. Activity calls are given as the source filed them. The rule behind the calls is not given here. Square brackets hold non-standard residues; d marks the D form. Peptide text beside a SMILES is read from it. * marks the point of attachment. Sta = CC(C)C[C@H](N)[C@@H](O)CC(=O)O; Isovaleryl = CC(C)CC(=O)*
Tests used:
[1] = Ebola virus entry assay, green fluorescence channel
[2] = Ebola virus entry assay, blue channel fluorescence
[3] = Ebola virus entry assay, ratio channel
[4] = Ebola virus entry assay, green channel fluorescence
[5] = Ebola virus entry assay, reporter ratio channel; Channel type: primary
[6] = Ebola virus entry assay, blue channel (ratio component)
Throughout, for efficacy: 0% is about no effect.

Row | Structure (SMILES) | efficacy [1] [%] | outcome [2] | outcome [3] | outcome [4] | outcome [5] | outcome [6] | AC50 [2] | AC50 [5]
1 | O=C1Nc2cc(Cl)ccc2Oc2ccccc21 | -23 | inactive | inactive | inactive | inactive | inactive |  | 
2 | CC(=O)OCC1=C(C(=O)O)N2C(=O)[C@@H](NC(=O)CSc3ccncc3)[C@H]2SC1 | -6.58 | inactive | inactive | inactive | inactive | inactive |  | 
3 | CCN(CC)CC(=O)Nc1c(C)cccc1C | 11 | inactive | inactive | inactive | inactive | inactive |  | 
4 | NC(=O)CC[C@@H](N)C(=O)O | -11.5 | inactive | inactive | inactive | inactive | inactive |  | 
5 | O=C(CCCCC(=O)Nc1c(I)cc(I)c(C(=O)O)c1I)Nc1c(I)cc(I)c(C(=O)O)c1I | 11.5 | inactive | inactive | inactive | inactive | inactive |  | 
6 | COC(=O)[C@@H](N)Cc1ccc(O)c(O)c1 | -12 | inactive | inactive | inactive | inactive | inactive |  | 
7 | O=C(O)CCC(=O)c1ccc(-c2ccccc2)cc1 | 17.7 | inactive | inactive | inactive | inactive | inactive |  | 
8 | CCCCC(=O)O[C@]1(C(=O)CO)[C@@H](C)C[C@H]2[C@@H]3CCC4=CC(=O)C=C[C@]4(C)[C@@]3(F)[C@@H](O)C[C@@]21C | 22.2 | inactive | inactive | inactive | inactive | inactive |  | 
9 | CCOc1ccccc1C(N)=O | -14.9 | inactive | inactive | inactive | inactive | inactive |  | 
10 | Cc1ccc(/C=N/n2c(-c3ccccc3)csc2=S)cc1 | 32.3 | inactive | inactive | inactive | inactive | inactive |  | 
11 | O=Cc1ccc(O)c(O)c1O | 43 | inactive | inactive | inactive | inactive | inactive |  | 
12 | O=C(O)[C@H](O)[C@@H](O)[C@H](O[C@@H]1O[C@H](CO)[C@H](O)[C@H](O)[C@H]1O)[C@H](O)CO | 24.3 | inactive | inactive | inactive | inactive | inactive |  | 
13 | CCn1cc(C(=O)O)c(=O)c2cc(F)c(N3CCN(C)CC3)cc21 | -16.7 | inactive | inactive | inactive | inactive | inactive |  | 
14 | CC(C)(C)c1ccc(C(=O)CCCCl)cc1 | -23.2 | inactive | inactive | inactive | inactive | inactive |  | 
15 | CN1CC(=O)N2[C@H](c3ccc4c(c3)OCO4)c3[nH]c4ccccc4c3C[C@@H]2C1=O | 22.3 | inactive | inactive | inactive | inactive | inactive |  | 
16 | CN(C(=O)c1c(O)c2ccccc2n(C)c1=O)c1ccccc1 | -16 | inactive | inactive | inactive | inactive | inactive |  | 
17 | CC(=O)N[C@H]1[C@H]([C@H](O)[C@H](O)CO)OC(C(=O)O)=C[C@@H]1N=C(N)N | -18.6 |  | inactive | inactive | inactive | inactive | 2.82 µM (active) | 
18 | Nc1nc2ncc(CNc3ccc(C(=O)N[C@@H](CCC(=O)O)C(=O)O)cc3)nc2c(=O)[nH]1 | 12.4 | inactive | inactive | inactive | inactive | inactive |  | 
19 | Cc1c(Cn2ccnc2)c2ccccc2n1CCC(=O)O | 14 | inactive | inactive | inactive | inactive | inactive |  | 

Row | Structure (SMILES) | efficacy [1] [%] | outcome [2] | outcome [3] | outcome [4] | outcome [5] | outcome [6] | AC50 [2] | AC50 [5]
20 | CCCCC1(COC(=O)CCC(=O)O)C(=O)N(c2ccccc2)N(c2ccccc2)C1=O | -12.3 | inactive | inactive | inactive | inactive | inactive |  | 
21 | CC(=O)N(CC(O)CN(C(C)=O)c1c(I)c(C(=O)NCC(O)CO)c(I)c(C(=O)NCC(O)CO)c1I)c1c(I)c(C(=O)NCC(O)CO)c(I)c(C(=O)NCC(O)CO)c1I (stereo unspecified) | -12.3 | inactive | inactive | inactive | inactive | inactive |  | 
22 | N[C@@H](Cc1cc(I)c(O)c(I)c1)C(=O)O | 29.5 | inactive | inactive | inactive | inactive | inactive |  | 
23 | CC(C)CC(=O)N[C@H](C(=O)N[C@H](C(=O)N[C@@H](CC(C)C)[C@@H](O)CC(=O)N[C@@H](C)C(=O)N[C@@H](CC(C)C)[C@@H](O)CC(=O)O)C(C)C)C(C)C (Isovaleryl-VV[Sta]A[Sta]-OH) | -12.4 | inactive | inactive | inactive | inactive | inactive |  | 
24 | O=C1Nc2ccccc2C1(c1ccc(O)cc1)c1ccc(O)cc1 | -14 | inactive | inactive | inactive | inactive | inactive |  | 
25 | Cn1c(=O)c2c(ncn2CC2OCCO2)n(C)c1=O | -17.6 | inactive | inactive | inactive | inactive | inactive |  | 
26 | C[N+](C)(C)CCOC(=O)CCC(=O)OCC[N+](C)(C)C | 18.3 | inactive | inactive | inactive | inactive | inactive |  | 
27 | OCC(O)CS (stereo unspecified) | -11.9 | inactive | inactive | inactive | inactive | inactive |  | 
28 | CCOC(=O)c1cc(=O)c2c(OCC(COc3cccc4oc(C(=O)OCC)cc(=O)c34)OC(=O)[C@@H](N)CCCCN)cccc2o1 | -21.2 | inactive | inactive | inactive | inactive | inactive |  | 
29 | CC(C)=CCNc1ncnc2c1ncn2[C@@H]1O[C@H](CO)[C@@H](O)[C@H]1O | 38.7 | inactive | inactive | inactive | inactive | inactive |  | 
30 | COc1cccc2c1C(=O)c1c(O)c3c(c(O)c1C2=O)C[C@@](O)(C(=O)CO)C[C@@H]3O[C@H]1C[C@H](N)[C@H](O[C@@H]2CCCCO2)[C@H](C)O1 | 15.3 | inactive | inactive | inactive | inactive | inactive |  | 
31 | CC1(C)O[C@@H]2C[C@H]3[C@@H]4C[C@H](F)C5=CC(=O)CC[C@]5(C)[C@H]4[C@@H](O)C[C@]3(C)[C@]2(C(=O)CO)O1 | 23.9 | inactive | inactive | inactive | inactive | inactive |  | 
32 | CC(C)(C)c1nnc(NS(=O)(=O)c2ccc(N)cc2)s1 | -23 | inactive | inactive | inactive | inactive | inactive |  | 
33 | CC1CC(=O)NN=C1c1ccc(NCC(C)(C)NCC(O)COc2cc(Cl)ccc2C#N)cc1 (stereo unspecified) | 42.4 | inactive | inactive | inactive | inactive | inactive |  | 
34 | CC(=O)OCC(=O)NCCCOc1cccc(CN2CCCCC2)c1 | -11.5 | inactive | inactive | inactive | inactive | inactive |  | 
35 | c1ccc2[nH]c(-c3cscn3)nc2c1 | -29.7 | inactive | inactive | inactive | inactive | inactive |  | 
36 | C[N+]1(C)CCC(=C(c2ccccc2)c2ccccc2)CC1 | -9.5 | inactive | inactive | inactive | inactive | inactive |  | 
37 | CCOC(=O)c1ccc(NC(=O)CN2CCCCC2)cc1 | -17.3 | inactive | inactive | inactive | inactive | inactive |  | 
38 | N[C@H](Cc1c[nH]c2ccccc12)C(=O)O | 29.9 | inactive | inactive | inactive | inactive | inactive |  | 

Row | Structure (SMILES) | efficacy [1] [%] | outcome [2] | outcome [3] | outcome [4] | outcome [5] | outcome [6] | AC50 [2] | AC50 [5]
39 | CC(=O)OC/C=C(C)/C=C/C=C(C)/C=C/C1=C(C)CCCC1(C)C | -18.2 | inactive | inactive | inactive | inactive | inactive |  | 
40 | NCCNC(=O)c1ccc(Cl)cn1 | -25.1 | inactive | inactive | inactive | inactive | inactive |  | 
41 | CC(COc1ccccc1)NC(C)C(O)c1ccc(O)cc1 (stereo unspecified) | -32.1 | inactive | inactive | inactive | inactive | inactive |  | 
42 | CC1CC(OC(=O)C(O)c2ccccc2)CC(C)(C)N1C (stereo unspecified) | 9.62 | inactive | inactive | inactive | inactive | inactive |  | 
43 | CCCCOC(=O)CCCCCCCCC(=O)OCCCC | -13.9 | inactive | inactive | inactive | inactive | inactive |  | 
44 | CC(=O)Oc1ccc(C(=C2CCCCC2)c2ccc(OC(C)=O)cc2)cc1 | -12.6 | inactive | inactive | inactive | inactive | inactive |  | 
45 | CCCCCCc1ccc(O)cc1O | -21 | inactive | inactive | inactive |  | inactive |  | 39.8 µM (active)
46 | O=C(O)c1ccccc1Nc1cc(Cl)ccc1C(=O)O | -12.4 | inactive | inactive | inactive | inactive | inactive |  | 
47 | C[N+]1(CC2COC(c3ccccc3)(C3CCCCC3)O2)CCCCC1 (stereo unspecified) | 48.1 | inactive | inactive | inactive | inactive | inactive |  | 
48 | O=C(O)C(Cc1cc(I)c(O)c(I)c1)c1ccccc1 (stereo unspecified) | -25.4 | inactive | inactive | inactive | inactive | inactive |  | 
49 | COc1ccccc1OC(=O)Oc1ccccc1OC | -25.8 | inactive | inactive | inactive | inactive | inactive |  | 
50 | CC(C)CCCC(C)N (stereo unspecified) | -16.5 | inactive | inactive | inactive | inactive | inactive |  | 
51 | CC(=O)[C@H]1CC[C@H]2[C@@H]3CC=C4C[C@@H](O)CC[C@]4(C)[C@H]3CC[C@]12C | -13.3 | inactive | inactive | inactive | inactive | inactive |  | 
52 | CCN(CC)C(=O)c1cccc(C)c1 | -20 | inactive | inactive | inactive | inactive | inactive |  | 
53 | NS(=O)(=O)c1cc2c(cc1Cl)NCNS2(=O)=O | 14.8 | inactive | inactive | inactive | inactive | inactive |  | 
54 | O=C(CCCCCCCCC#CI)Oc1ccccc1 | -20.5 | inactive | inactive | inactive | inactive | inactive |  | 
55 | CN(C)CCCO[C@@H]1[C@H]2OC(C)(C)O[C@H]2O[C@@H]1C(O)CO (stereo partly specified) | -11.8 | inactive | inactive | inactive | inactive | inactive |  | 
56 | Cc1ccc(O)cc1 | -17.7 | inactive | inactive | inactive | inactive | inactive |  | 
